Results on seven compounds are retold here after PubChem BioAssay (NCATS).

“And” between values parts separate entries of the source, which are not always exact repeats. Equal values may be shown once. Records with an inconclusive call do not appear. The source made the active and inactive calls. Unless noted, calls follow the shape of the dose curve; as a rule, active = well fitted curve in the direction sought with a large enough effect; inconclusive = small, poorly fitted or top-dose-only effect, or another doubt; inactive = no such curve, though single readings can be large; an effect the other way counts as inactive or inconclusive.

The nature of experiment [1]: qHTS Assay for Lipid Storage Modulators (AID 1519; calls by dose curve; as to activity change, negative = inhibition: % is scaled to controls: 0 for no effect and ±100 for the full control effect). As to conditions: Drosophila S3 cells, BODIPY lipid droplet/cell ratio, laser cytometry, cells loaded with oleic acid. In a few lines: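 Cells seeded at 5,000 per well were treated with compounds over a concentration series and loaded with oleic acid (400 uM, as added). Lipid droplet fluorescence (488 nm excitation, 500-530 nm channel) was read by laser-scanning cytometry and normalized to 20 uM Triacsin C.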

Experiment [2] deals with DNA repair nuclease/redox regulator APEX1 (Homo sapiens) (UniProt P27695). The experiment is described as follows: qHTS Validation Assay for Inhibitors of the Human Apurinic/apyrimidinic Endonuclease 1 (APE1) (AID 1705;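 also: TAMRA fluorescence gain over two minutes as APE1 cuts a quenched THF abasic duplex; % is scaled to controls: 0 for no effect and ±100 for the full control effect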). As to conditions: purified APE1 endonuclease activity, fluorescence, titration; series mostly up to 57.1 µM. In a few lines:
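Substrate: 50 nM final fluorophore/quencher THF-abasic duplex. Enzyme preincubated with compounds 15 min, RT. Progress derived from fluorescence difference, third minus first kinetic read.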
In general terms: In qHTS, concentration-response curves come from the screen itself.

Experiment [3] has as its target Endonuclease 4 (Escherichia coli (strain K12)) (UniProt P0A6C1). As to the kind of experiment: Counterscreen for APE1 Inhibitors: qHTS Validation Assay for Inhibitors of Endonuclease IV (AID 1708). Also: % is scaled to controls: 0 for no effect and ±100 for the full control effect. Particulars: E. coli endonuclease IV, DNA cleavage fluorescence; series mostly up to 57.1 µM. In a few lines: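 The reaction buffer contained 50 mM Tris-HCl pH 7.5, 50 mM NaCl, 2 mM MgCl2, 1 mM DTT and 0.01% Tween-20. Incision of a 50 nM fluorophore/quencher THF substrate by 2 nM enzyme was measured kinetically.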
(A counterscreen serves to expose hits that act by an unwanted route or on another target.)

The target in experiment [4] is ATP-dependent DNA helicase Q1 (Homo sapiens) (UniProt P46063). As to the kind of experiment: qHTS Validation Assay for Inhibitors of RecQ-Like Dna Helicase 1 (RECQ1) (AID 2353).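 Also: plate controls were DMSO vehicle for no effect and enzyme-free control for full effect.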 Particulars: recombinant RECQ1 helicase DNA unwinding assay; series mostly up to 25.6 µM. In a few lines: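 RECQ1T1 50 nM; forked duplex (20 bp + 30-nt ss tails) 200 nM, ATP 2 mM final; pH 8.0, 2 mM MgCl2, 2.5 ug/ml poly(dI-dC); 15 min compound preincubation; discontinuous kinetic read over 2 h at RT.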
ATP-dependent DNA helicase Q1 (Homo sapiens), sequence (P46063 whole entry, looked up): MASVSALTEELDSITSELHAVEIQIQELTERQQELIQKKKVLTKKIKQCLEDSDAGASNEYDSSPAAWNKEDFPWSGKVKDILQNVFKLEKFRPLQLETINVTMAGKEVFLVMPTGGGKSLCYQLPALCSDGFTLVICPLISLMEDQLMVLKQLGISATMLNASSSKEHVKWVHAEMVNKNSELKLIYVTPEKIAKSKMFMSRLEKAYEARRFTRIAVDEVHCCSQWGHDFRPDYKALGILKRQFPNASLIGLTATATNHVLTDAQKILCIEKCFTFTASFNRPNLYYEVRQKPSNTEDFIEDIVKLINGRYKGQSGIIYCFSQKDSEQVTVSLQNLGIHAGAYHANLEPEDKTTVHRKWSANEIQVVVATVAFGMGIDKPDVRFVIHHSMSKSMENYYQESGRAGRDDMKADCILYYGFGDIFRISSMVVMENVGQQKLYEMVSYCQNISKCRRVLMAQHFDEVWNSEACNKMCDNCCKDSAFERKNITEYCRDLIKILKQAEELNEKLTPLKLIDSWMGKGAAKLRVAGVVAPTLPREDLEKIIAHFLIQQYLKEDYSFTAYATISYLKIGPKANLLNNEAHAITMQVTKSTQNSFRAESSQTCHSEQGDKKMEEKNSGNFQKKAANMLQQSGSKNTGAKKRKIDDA

In experiment [5] the target is RecQ-like DNA helicase BLM (Homo sapiens) (UniProt P54132). The experiment is described as follows: qHTS Validation Assay for Inhibitors of Bloom's syndrome helicase (BLM) (AID 2364). Also: potency is read from the fitted curve at half-maximal effect.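 As to activity change, negative = inhibition: plate controls were DMSO vehicle for no effect and enzyme-free control for full effect.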 Particulars: BLM helicase DNA unwinding, fluorescence, in vitro; series mostly up to 57.1 µM. In a few lines: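 Forked 20-bp duplex substrate (200 nM, TAMRA/BHQ-2) plus 2 mM ATP added after 15 min compound preincubation with 50 nM enzyme, pH 8.0, poly(dI-dC) 2.5 ug/ml. Strand separation followed by fluorescence (525/598 nm) over 2 h, normalized to enzyme-free and DMSO controls.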
RecQ-like DNA helicase BLM (Homo sapiens), sequence (P54132 whole entry, looked up): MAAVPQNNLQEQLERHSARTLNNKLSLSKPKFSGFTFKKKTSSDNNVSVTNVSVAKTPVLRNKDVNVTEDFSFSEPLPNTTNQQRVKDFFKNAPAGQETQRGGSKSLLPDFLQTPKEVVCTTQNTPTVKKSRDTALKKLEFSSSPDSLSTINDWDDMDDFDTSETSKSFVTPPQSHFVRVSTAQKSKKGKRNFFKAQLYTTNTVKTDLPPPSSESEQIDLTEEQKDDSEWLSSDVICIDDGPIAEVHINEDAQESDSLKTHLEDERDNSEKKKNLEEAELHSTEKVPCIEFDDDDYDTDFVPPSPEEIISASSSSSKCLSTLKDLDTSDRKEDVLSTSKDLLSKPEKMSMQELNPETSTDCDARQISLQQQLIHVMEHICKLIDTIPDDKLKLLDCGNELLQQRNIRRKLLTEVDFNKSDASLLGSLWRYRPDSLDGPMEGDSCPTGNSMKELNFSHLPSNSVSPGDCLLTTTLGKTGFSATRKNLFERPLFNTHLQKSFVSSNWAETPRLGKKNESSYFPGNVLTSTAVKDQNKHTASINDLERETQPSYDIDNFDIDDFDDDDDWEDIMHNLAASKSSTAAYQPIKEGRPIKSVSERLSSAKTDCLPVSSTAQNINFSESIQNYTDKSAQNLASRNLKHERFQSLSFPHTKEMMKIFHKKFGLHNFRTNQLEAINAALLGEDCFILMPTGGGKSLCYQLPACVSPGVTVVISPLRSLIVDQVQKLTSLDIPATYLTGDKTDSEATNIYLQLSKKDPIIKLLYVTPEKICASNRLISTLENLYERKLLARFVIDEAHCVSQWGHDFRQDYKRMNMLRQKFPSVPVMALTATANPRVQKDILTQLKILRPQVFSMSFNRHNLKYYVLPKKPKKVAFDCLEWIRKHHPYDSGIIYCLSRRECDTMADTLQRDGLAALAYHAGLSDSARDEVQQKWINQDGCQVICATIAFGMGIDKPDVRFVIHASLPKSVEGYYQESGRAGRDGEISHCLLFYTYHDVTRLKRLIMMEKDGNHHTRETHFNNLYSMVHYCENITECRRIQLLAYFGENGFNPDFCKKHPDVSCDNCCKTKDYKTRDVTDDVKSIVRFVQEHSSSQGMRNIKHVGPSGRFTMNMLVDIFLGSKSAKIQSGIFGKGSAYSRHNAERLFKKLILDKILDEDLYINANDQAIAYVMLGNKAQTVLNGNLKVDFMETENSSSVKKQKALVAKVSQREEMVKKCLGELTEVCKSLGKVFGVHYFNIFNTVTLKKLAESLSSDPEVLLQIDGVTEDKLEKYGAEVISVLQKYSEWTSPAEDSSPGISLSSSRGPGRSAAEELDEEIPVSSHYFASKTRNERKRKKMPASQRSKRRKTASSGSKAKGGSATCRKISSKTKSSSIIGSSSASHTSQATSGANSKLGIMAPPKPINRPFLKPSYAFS

Experiment [6] can be described thus: Cytometric Cell-Based qHTS for Inhibitors of the mTORC1 Signaling Pathway in MEF (Tsc2-/-, p53-/-) Cells (AID 2660).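 Also: Tsc2 and p53 null MEFs carrying empty vector with compound for 24 h; percent of cells above a phospho-rpS6 to PI ratio cutoff in each well; plate controls were DMSO for no effect and rapamycin for full effect.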 Particulars: mTORC1 pathway cytometry; series mostly up to 38.3 µM. In a few lines: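 Percent of cells positive for normalized phospho-S6 staining is reported, with the cutoff set from rapamycin (7.5 nM) versus DMSO wells. Tsc2-/-, p53-/- MEFs received compound for 24 hrs.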

A short description of experiment [7]: High Content Imaging Cell-Based qHTS for Inhibitors of the mTORC1 Signaling Pathway in MEF (Tsc2-/-, p53-/-) Cells (AID 2666).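 Also: percent of cells scored positive for phospho-rpS6 Ser235/236 immunostaining by imaging.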 As to conditions: at 38.3 µM (top of the series). In a few lines: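 Tsc2-/-, p53-/- MEFs (empty-vector stable) grown in DMEM + 10% FBS were exposed to compounds for 24 hrs at 37 degree Celsius, fixed, and stained with Alexa-488 anti-phospho-rpS6 Ser235/236 plus Hoechst. Imaging gave the percentage of positive cells per well.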

Experiment [8] can be described thus: High Content Imaging Cell-Based qHTS for Inhibitors of the mTORC1 Signaling Pathway in MEF Cells (AID 2667).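 Also: Tsc2-/- p53-/- MEFs stably re-expressing wild-type Tsc2 exposed 24 h; plate controls were DMSO wells for no effect and rapamycin control wells for full effect.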 Particulars: series mostly up to 38.3 µM. In a few lines: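 Tsc2-/-, p53-/- MEFs stably re-expressing WT Tsc2, grown in DMEM + 10% FBS, were treated with compounds for 24 hrs at 37 degree Celsius, fixed, and stained with Alexa-488 phospho-rpS6 Ser235/236 antibody plus Hoechst; results given as % positive cells.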

Experiment [9] is described as follows: Validation screen for small molecules that induce DNA re-replication in MCF 10A normal breast cells (AID 463097). Also: 0% is about no effect; nearly all actives have a fitted effect of over 60% in size. As to conditions: MCF 10A cells, DNA re-replication phenotype imaging; series mostly up to 46.1 µM. In a few lines: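 Following 48 hr compound incubation (37 C, 5% CO2), MCF 10A cells receive Hoechst for 40 min at 37 C. Nuclei are then scanned (excitation 405 nm, emission 500-530 nm) for total fluorescence intensity.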

The nature of experiment [10]: qHTS for differential inhibitors of proliferation of Plasmodium falciparum line 7G8 (AID 1815).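 Also: potency is read from the fitted curve at half-maximal effect; parasite growth measured after three days of incubation.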 As to conditions: Plasmodium falciparum 7G8 proliferation inhibition; series mostly up to 28.7 µM.
The nature of experiment [11]: qHTS for differential inhibitors of proliferation of Plasmodium falciparum line GB4 (AID 1816).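 Also: potency is read from the fitted curve at half-maximal effect; parasite growth measured after 72 h incubation.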 As to conditions: Potency: Plasmodium falciparum GB4 proliferation inhibition; series mostly up to 28.7 µM.
The nature of experiment [12]: qHTS for differential inhibitors of proliferation of Plasmodium falciparum line 3D7 (AID 1876). Also: potency is read from the fitted curve at half-maximal effect. Particulars: P. falciparum 3D7 proliferation inhibition; series mostly up to 28.7 µM.
A short description of experiment [13]: qHTS for differential inhibitors of proliferation of Plasmodium falciparum line D10 (AID 1877).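 Also: potency is read from the fitted curve at half-maximal effect; parasites grown with compound for 72 h before DNA staining.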 As to conditions: series mostly up to 28.7 µM.
Experiment [14] is described as follows: qHTS for differential inhibitors of proliferation of Plasmodium falciparum line Dd2 (AID 1882). Also: nearly all actives have a fitted effect of over 65% in size. Also: potency is read from the fitted curve at half-maximal effect.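 As to activity change, negative = inhibition: compound exposure of 72 h on infected erythrocytes; plate controls were DMSO vehicle for no effect and 0.29 µM artemisinin for full effect.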 As to conditions: Potency: Plasmodium falciparum Dd2 proliferation inhibition; series mostly up to 28.7 µM. In a few lines:
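RBC culture, 0.3% parasitemia / 2.5% Hct final; cpd added by pin tool in DMSO; 72 h, 37 C, 5% CO2; lysis buffer + SYBR Green I, o/n RT dark; FI 485/535; norm. to artemisinin 0.29 uM and DMSO.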

Experiment [15] can be described thus: qHTS for differential inhibitors of proliferation of Plasmodium falciparum line W2 (AID 1883).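 Also: potency is read from the fitted curve at half-maximal effect; parasites grown with compound for 72 h before lysis and staining.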 Particulars: Potency: Plasmodium falciparum W2 proliferation inhibition; series mostly up to 28.7 µM.
The nature of experiment [16]: qHTS for differential inhibitors of proliferation of Plasmodium falciparum line HB3 (AID 1886).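 Also: potency is read from the fitted curve at half-maximal effect; parasites grown with compound for 72 h before SYBR Green readout.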 As to conditions: Potency: Plasmodium falciparum HB3 proliferation inhibition; series mostly up to 28.7 µM.
Experiment [17] is described as follows: qHTS Assay for Modulators of Human Peripheral Myelin Protein 22 (PMP22) Expression/Activity (AID 1967; active = well fitted curve in the direction sought with a large enough effect in the signal ratio; the % refers to the signal ratio;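 also: 0% = untreated cells and 100% end not stated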). As to conditions: Cell-based PMP22 reporter, dual-color luciferase ratio, 0% = compound-free control cells, mouse Pmp22 promoter in mouse Schwann cells; series mostly up to 115 µM. In a few lines: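 Engineered MSC80 cells, Pmp22-promoter green and EF-alpha red luciferase reporters; 24h compound treatment at 37 °C. Concentration-response fits on green, red and ratio signals, each overlap-corrected, with %Activity normalized to untreated wells.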

The mark [18] stands for this setting: measured here: cell count channel max response.
Where [19] appears, read: measured here: lipid channel max response.

DNA repair nuclease/redox regulator APEX1 (Homo sapiens), sequence (P27695 whole entry, looked up): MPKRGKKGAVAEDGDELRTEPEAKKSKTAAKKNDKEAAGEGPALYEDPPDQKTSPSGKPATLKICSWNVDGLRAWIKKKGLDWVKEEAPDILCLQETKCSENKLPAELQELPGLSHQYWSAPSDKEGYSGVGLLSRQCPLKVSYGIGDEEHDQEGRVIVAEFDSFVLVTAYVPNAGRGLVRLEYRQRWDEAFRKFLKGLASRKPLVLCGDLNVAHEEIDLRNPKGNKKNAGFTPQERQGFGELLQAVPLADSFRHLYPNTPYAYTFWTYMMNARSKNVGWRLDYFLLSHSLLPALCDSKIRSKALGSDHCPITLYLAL

Regarding `CC(C)(C)NCC(O)c1ccc(O)c(CO)c1` (stereo unspecified), in [1] (at 57.5 µM (top of the series)), the activity change, negative = inhibition is 0.332% (inactive) and 5.35% (inactive). In addition, the max response in experiment [1] (setting [18]) was 11.9% and -13.2%; in [1] (setting [19]), 15.4% and -7.47%. Further, the result in experiment [2], in [3], in experiment [4], in [6], in [7] and in experiment [8] was inactive. Moreover, the Potency result in experiment [5] and in [9] was “inactive” in each case.
On to `CCN(CC)CCCC(C)Nc1ccnc2cc(Cl)ccc12` (stereo unspecified), for which, in [1] (at 57.5 µM (top of the series)), the activity change, negative = inhibition was 4.83% (inactive). Also, the results for the max response in experiment [1] (setting [18]) and in experiment [1] (setting [19]) were 12.7% and 21.7%, respectively. Also, the compound was called inactive in experiment [2], in [17], in experiment [4], in experiment [6], in experiment [7] and in experiment [8]. The Potency in [10] is 2.51 µM (active); in [11], 1.78 µM (active); in experiment [12], 0.112 µM (active); in experiment [13] it was 0.316 µM (active); in [14], 10 µM (active); in experiment [15] it was 2.24 µM (active). Further, the Potency in experiment [16] was 0.282 µM (active). In addition, the Potency result in [5] and in experiment [9] was “inactive” in each case.
With `Oc1ccc(C2CNCCc3c2cc(O)c(O)c3Cl)cc1` (stereo unspecified), the compound was called inactive in experiment [2], in experiment [3], in experiment [6], in experiment [7] and in experiment [8]. In addition, the Potency in [11] was 10 µM (active); in [12], 10 µM (active); in experiment [13] it was 11.2 µM (active); in [15] it was 10 µM (active); in [16], 11.2 µM (active); in experiment [5] it was 35.5 µM (active). For the same compound, the Potency result in experiment [14] and in experiment [9] was “inactive” each time.
In the case of `C1COC(NC(C2CC2)C2CC2)=N1`, the activity change, negative = inhibition in experiment [1] (at 25.7 µM (top of the series)) was -4.99% (inactive). The max response in [1] (setting [18]) is 3.69%; in [1] (setting [19]) it was -12.8%. Further, the result in experiment [2], in [3], in [4], in experiment [6], in [7] and in experiment [8] was inactive. Further, the Potency in [10] was 7.94 µM (active); in experiment [15], 14.1 µM (active); in experiment [16], 10 µM (active). Further, the Potency result in experiment [5] is “inactive”.
In the case of `CC(C)C[C@H](NC(=O)[C@@H](O)[C@H](N)Cc1ccccc1)C(=O)O`, the activity change, negative = inhibition in [1] (at 57.5 µM (top of the series)) is -0.597% (inactive). In addition, the max response in experiment [1] (setting [18]) was -1.56%; in [1] (setting [19]) it was -0.689%. Moreover, the outcome in experiment [3], in [4], in experiment [6], in [7] and in experiment [8] was inactive. The Potency was 2.51 µM (active) in experiment [10]; 2.51 µM (active) in experiment [11]; 0.631 µM (active) in experiment [12]; 2.82 µM (active) in experiment [13]; 2.24 µM (active) in [14]; 1 µM (active) in experiment [15]. Moreover, the Potency in experiment [16] was 3.55 µM (active). In addition, the Potency entry in experiment [5] and in experiment [9] was “inactive” in each case.
With `OC(CCN1CCCCC1)(c1ccccc1)C1CC2C=CC1C2` (stereo unspecified), the compound was classed as inactive in experiment [6], in [7] and in experiment [8].
For the compound `NCCc1ccc(O)c(O)c1`, in experiment [1] (at 57.5 µM (top of the series)), the activity change, negative = inhibition was 6.86% (inactive) and 6.19% (inactive) and 1.49% (inactive). Also, the max response was 7.38% and 3.94% and -27.9% in [1] (setting [18]); 20.7% and 9.74% and -24.3% in [1] (setting [19]). The compound was called inactive in experiment [2], in [3], in experiment [4], in experiment [6] and in experiment [7]. Also, the Potency result in [14] and in experiment [9] was “inactive” each time. Also, the Potency in experiment [15] was 10 µM (active).
